Structures are written as SMILES.
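Further: KINOMEscan kinase panel screen.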

In one experiment the test system is MAK. The conditions noted are these: concentration: 1 μM, replicates: in singlicate; n = 1.
Regarding `COC(=O)C(Cc1ccccc1)NC(=O)NC1CCN(c2ccnc(Nc3ccc(F)cc3)n2)C1` (stereo not drawn) [GSK1379714], the “%Inh” value is 35%.

Consider `CSc1ccc(-c2nc3n(c2-c2ccncc2)CCC3)cc1` [SKF-105561], for which the “%Inh” value is 0%.

`COc1ccc(Nc2nccc(N3CCC(NC(=O)c4cc5ccccc5s4)C3)n2)cc1` (stereo not drawn) [GSK1379738]: the “%Inh” value is listed as 86%.

Consider `Cc1ccc(NC(=O)Nc2ccc(Cl)cc2)cc1-c1ccc(C(=O)Nc2ccncc2)cc1` [GSK1398472], for which the “%Inh” value was found to be 18%.

As to `CC(C)c1ccc(O)cc1Nc1ccnc2ccc(C(F)(F)F)cc12` [GW482059], the “%Inh” value is 25%.

As for `COC(=O)c1cccc(NC(=O)NC2CCN(c3ccnc(Nc4ccc(F)cc4)n3)C2)c1` (stereo not drawn) [GSK1379725], the “%Inh” value is listed as 16%.

As to `O=c1cc(N2CCOCC2)nc2n(Cc3ccccc3F)ccn12` [GSK2297428], the “%Inh” value is listed as 8%.

`Cc1ccccc1-c1cc(-c2c[nH]nc2-c2ccccn2)ccn1` [GW680061]: the “%Inh” value is 34%.

Regarding `COc1ccc(Nc2nccc(NCCNC(=O)Nc3cc(C)ccc3C)n2)cc1` [GSK1379899], the “%Inh” value was 20%.

As for `FC(F)(F)c1ccccc1-c1cc(-c2c[nH]nc2-c2ccccn2)ccn1` [GW679396], the “%Inh” value came to 35%.

Consider `Cc1ccccc1Cn1ccn2c(=O)cc(N3CCOCC3)nc12` [GSK2269905], for which the “%Inh” value is on record as 0%.

Consider `Cc1ccc(NC(=O)Nc2ccc(Cl)c(C(F)(F)F)c2)cc1-c1ccc(C(=O)Nc2ccncc2)cc1` [GSK1398470], for which the “%Inh” value amounted to 15%.

As for `CCc1ccc(-c2ccc3c(c2)-c2n[nH]cc2S(=O)(=O)N3C)cc1`, the “%Inh” value was determined as 0%.

Consider `CNCc1ccc2nc(NC(=O)c3ccc(C(C)(C)C)cc3)cn2c1`, for which the “%Inh” value worked out at 15%.

Regarding `Fc1ccc(-c2nn3cccc(F)c3c2-c2ccncc2)cc1` [GW475620], the “%Inh” value came out at 0%.

On to `CNc1nc(-c2ccc3c(N)n[nH]c3c2)cc(N2C[C@@H](C(=O)Nc3ccccc3)CC[C@H]2C)n1` [GSK2298859], for which the “%Inh” value stood at 9%.

Turning to `Cc1ccc(NC(=O)Nc2ccccc2F)cc1-c1ccc(C(=O)Nc2ccncc2)cc1` [GSK1398477], the “%Inh” value turned out to be 30%.

As to `Cc1ccc(NC(=O)c2ccc(Cl)cc2)cc1-c1ccc(C(=O)Nc2ccncc2)cc1` [GSK1398467], the “%Inh” value came out at 0%.

As for `COC(=O)C(NC(=O)NC1CCN(c2ccnc(Nc3ccc(F)cc3)n2)C1)c1ccccc1` (stereo not drawn) [GSK1379712], the “%Inh” value is on record as 0%.

With `Nc1nccc(-c2c(-c3ccc(F)cc3)ncn2C2CCN(Cc3ccccc3)CC2)n1` [SB-219980], the “%Inh” value is 0%.

As to `NS(=O)(=O)c1cccc(N/C=C2\C(=O)Nc3ccc(S(=O)(=O)Cc4c(Cl)cccc4Cl)cc32)c1` [GSK398099], the “%Inh” value is given as 28%.

Take `CN1c2ccc(-c3ccc(C(N)=O)cc3)cc2-c2[nH]ncc2S1(=O)=O`: the “%Inh” value was found to be 0%.

With `CNC(=O)c1ccc(C)c(-n2c(C)cc(OCc3ccc(F)cc3F)c(Br)c2=O)c1`, the “%Inh” value is listed as 0%.

As to `Nc1ncnc2occ(-c3ccc4c(c3)CCN4C(=O)Cc3cc(F)ccc3F)c12` [GSK2645446], the “%Inh” value is given as 0%.

On to `Cc1c(Cn2c(C)c(C)n3c(=O)cc(N4CCOCC4)nc23)cccc1C(F)(F)F` [GSK2328680], for which the “%Inh” value was 16%.

For the compound `Cc1ccc(-c2nc(Nc3ccncc3)c3ccccc3n2)s1` [GSK189015], the “%Inh” value stood at 36%.

Take `O=C1NC(=O)C(c2ccc(Cl)cc2)=C1Nc1cccc(Cl)c1` [SB-317651]: the “%Inh” value turned out to be 16%.

As to `Cn1cnc2c(N)ncnc21` [SKF-97623], the “%Inh” value was 0%.

Regarding `Cc1ccc(NC(=O)Nc2ccccc2)cc1-c1ccc(C(=O)Nc2ccncc2)cc1` [GSK1398471], the “%Inh” value stood at 17%.

In the case of `CCn1c(-c2c(N)noc2C)nc2cnccc21` [SB-737856], the “%Inh” value is recorded as 0%.

On to `COc1ccc(Nc2nccc(-c3ccc(NC(=O)c4cc5cc(F)ccc5[nH]4)cc3)n2)cc1` [GSK1229496], for which the “%Inh” value stood at 22%.

On to `Nc1cccc(-c2ccc3c(N)n[nH]c3c2)n1` [GSK2192730], for which the “%Inh” value is 26%.

As to `CS(=O)(=O)CCNCc1nc(-c2ccc3ncnc(Nc4ccc(OCc5ccccc5)c(Cl)c4)c3c2)cs1.Cl` [GW582764], the “%Inh” value turned out to be 26%.

In the case of `COc1ccc(Nc2nccc(N3CCC(NC(=O)C(C)c4ccc(Cl)cc4)C3)n2)cc1` (stereo not drawn) [GSK1379735], the “%Inh” value is reported as 9%.

Take `Cc1cnc(N)c(/C=C/c2cncc(C(=O)NCCc3ccc(Cl)cc3Cl)c2)c1.Cl` [GSK190937]: the “%Inh” value worked out at 9%.

Turning to `O=C(Nc1n[nH]c2nc(-c3cccs3)c(Br)cc12)C1CC1` [SB-735297], the “%Inh” value is listed as 34%.

Another experiment relates to MAP3K15. The conditions noted are these: concentration: 1 μM, replicates: in singlicate; n = 1.
As to `COC(=O)C(Cc1ccccc1)NC(=O)NC1CCN(c2ccnc(Nc3ccc(F)cc3)n2)C1` (stereo not drawn) [GSK1379714], the “%Inh” value amounted to 0%.

`CSc1ccc(-c2nc3n(c2-c2ccncc2)CCC3)cc1` [SKF-105561]: the “%Inh” value is given as 16%.

For `COc1ccc(Nc2nccc(N3CCC(NC(=O)c4cc5ccccc5s4)C3)n2)cc1` (stereo not drawn) [GSK1379738], the “%Inh” value is listed as 0%.

`Cc1ccc(NC(=O)Nc2ccc(Cl)cc2)cc1-c1ccc(C(=O)Nc2ccncc2)cc1` [GSK1398472]: the “%Inh” value was 0%.

Regarding `CC(C)c1ccc(O)cc1Nc1ccnc2ccc(C(F)(F)F)cc12` [GW482059], the “%Inh” value turned out to be 13%.

With `COC(=O)c1cccc(NC(=O)NC2CCN(c3ccnc(Nc4ccc(F)cc4)n3)C2)c1` (stereo not drawn) [GSK1379725], the “%Inh” value was 0%.

Consider `O=c1cc(N2CCOCC2)nc2n(Cc3ccccc3F)ccn12` [GSK2297428], for which the “%Inh” value is 0%.

`Cc1ccccc1-c1cc(-c2c[nH]nc2-c2ccccn2)ccn1` [GW680061]: the “%Inh” value was determined as 0%.

As to `COc1ccc(Nc2nccc(NCCNC(=O)Nc3cc(C)ccc3C)n2)cc1` [GSK1379899], the “%Inh” value is reported as 0%.

On to `FC(F)(F)c1ccccc1-c1cc(-c2c[nH]nc2-c2ccccn2)ccn1` [GW679396], for which the “%Inh” value is given as 0%.

As to `Cc1ccccc1Cn1ccn2c(=O)cc(N3CCOCC3)nc12` [GSK2269905], the “%Inh” value was 0%.

For the compound `Cc1ccc(NC(=O)Nc2ccc(Cl)c(C(F)(F)F)c2)cc1-c1ccc(C(=O)Nc2ccncc2)cc1` [GSK1398470], the “%Inh” value is on record as 0%.

Take `CCc1ccc(-c2ccc3c(c2)-c2n[nH]cc2S(=O)(=O)N3C)cc1`: the “%Inh” value was determined as 0%.

As for `CNCc1ccc2nc(NC(=O)c3ccc(C(C)(C)C)cc3)cn2c1`, the “%Inh” value is 98.9%.

With `Fc1ccc(-c2nn3cccc(F)c3c2-c2ccncc2)cc1` [GW475620], the “%Inh” value amounted to 0%.

For the compound `CNc1nc(-c2ccc3c(N)n[nH]c3c2)cc(N2C[C@@H](C(=O)Nc3ccccc3)CC[C@H]2C)n1` [GSK2298859], the “%Inh” value was 0%.

For `Cc1ccc(NC(=O)Nc2ccccc2F)cc1-c1ccc(C(=O)Nc2ccncc2)cc1` [GSK1398477], the “%Inh” value is 0%.

Take `Cc1ccc(NC(=O)c2ccc(Cl)cc2)cc1-c1ccc(C(=O)Nc2ccncc2)cc1` [GSK1398467]: the “%Inh” value is listed as 0%.

Regarding `COC(=O)C(NC(=O)NC1CCN(c2ccnc(Nc3ccc(F)cc3)n2)C1)c1ccccc1` (stereo not drawn) [GSK1379712], the “%Inh” value was 0%.

For the compound `Nc1nccc(-c2c(-c3ccc(F)cc3)ncn2C2CCN(Cc3ccccc3)CC2)n1` [SB-219980], the “%Inh” value was 0%.

With `NS(=O)(=O)c1cccc(N/C=C2\C(=O)Nc3ccc(S(=O)(=O)Cc4c(Cl)cccc4Cl)cc32)c1` [GSK398099], the “%Inh” value is given as 0%.

In the case of `CN1c2ccc(-c3ccc(C(N)=O)cc3)cc2-c2[nH]ncc2S1(=O)=O`, the “%Inh” value is recorded as 0%.

With `CNC(=O)c1ccc(C)c(-n2c(C)cc(OCc3ccc(F)cc3F)c(Br)c2=O)c1`, the “%Inh” value came out at 0%.

With `Nc1ncnc2occ(-c3ccc4c(c3)CCN4C(=O)Cc3cc(F)ccc3F)c12` [GSK2645446], the “%Inh” value is reported as 0%.

For `Cc1c(Cn2c(C)c(C)n3c(=O)cc(N4CCOCC4)nc23)cccc1C(F)(F)F` [GSK2328680], the “%Inh” value was 0%.

With `Cc1ccc(-c2nc(Nc3ccncc3)c3ccccc3n2)s1` [GSK189015], the “%Inh” value came to 12%.

As for `O=C1NC(=O)C(c2ccc(Cl)cc2)=C1Nc1cccc(Cl)c1` [SB-317651], the “%Inh” value turned out to be 0%.

Regarding `Cn1cnc2c(N)ncnc21` [SKF-97623], the “%Inh” value is given as 0%.

Take `Cc1ccc(NC(=O)Nc2ccccc2)cc1-c1ccc(C(=O)Nc2ccncc2)cc1` [GSK1398471]: the “%Inh” value was determined as 0%.

Take `CCn1c(-c2c(N)noc2C)nc2cnccc21` [SB-737856]: the “%Inh” value was determined as 0%.

Consider `COc1ccc(Nc2nccc(-c3ccc(NC(=O)c4cc5cc(F)ccc5[nH]4)cc3)n2)cc1` [GSK1229496], for which the “%Inh” value amounted to 0%.

Turning to `Nc1cccc(-c2ccc3c(N)n[nH]c3c2)n1` [GSK2192730], the “%Inh” value was 0%.

For the compound `CS(=O)(=O)CCNCc1nc(-c2ccc3ncnc(Nc4ccc(OCc5ccccc5)c(Cl)c4)c3c2)cs1.Cl` [GW582764], the “%Inh” value was 0%.

Regarding `COc1ccc(Nc2nccc(N3CCC(NC(=O)C(C)c4ccc(Cl)cc4)C3)n2)cc1` (stereo not drawn) [GSK1379735], the “%Inh” value came out at 11%.

As for `Cc1cnc(N)c(/C=C/c2cncc(C(=O)NCCc3ccc(Cl)cc3Cl)c2)c1.Cl` [GSK190937], the “%Inh” value turned out to be 0%.

In the case of `O=C(Nc1n[nH]c2nc(-c3cccs3)c(Br)cc12)C1CC1` [SB-735297], the “%Inh” value was 41%.

These data come from article PMC5540273 (PLoS ONE, 2017).
